High-throughput results as filed in PubChem.
SRC3 TRFRET art = TR-FRET detection interference compounds, artefact control for PPARgamma SRC-3 recruitment agonists, biochemical, TR-FRET ratio; TR-FRET artefact counter-screen, PPARgamma/SRC-3 format; active compounds read high; TR-FRET ratio at 8 µM; 0.39% of 99,000 active; AID 1048, 2008
PPARg SRC-1 ag = PPARgamma agonists recruiting SRC-1 coactivator, primary screen, biochemical | activation, % at 8 µM | AID 631, 2007 | 0.41% of 200,000 active | Peroxisome proliferator-activated receptor gamma (Homo sapiens), P37231 | PPARgamma-SRC-1 coactivator recruitment biochemical assay; in the data active = activation above about 19%
Target sequence (P37231 whole entry, looked up): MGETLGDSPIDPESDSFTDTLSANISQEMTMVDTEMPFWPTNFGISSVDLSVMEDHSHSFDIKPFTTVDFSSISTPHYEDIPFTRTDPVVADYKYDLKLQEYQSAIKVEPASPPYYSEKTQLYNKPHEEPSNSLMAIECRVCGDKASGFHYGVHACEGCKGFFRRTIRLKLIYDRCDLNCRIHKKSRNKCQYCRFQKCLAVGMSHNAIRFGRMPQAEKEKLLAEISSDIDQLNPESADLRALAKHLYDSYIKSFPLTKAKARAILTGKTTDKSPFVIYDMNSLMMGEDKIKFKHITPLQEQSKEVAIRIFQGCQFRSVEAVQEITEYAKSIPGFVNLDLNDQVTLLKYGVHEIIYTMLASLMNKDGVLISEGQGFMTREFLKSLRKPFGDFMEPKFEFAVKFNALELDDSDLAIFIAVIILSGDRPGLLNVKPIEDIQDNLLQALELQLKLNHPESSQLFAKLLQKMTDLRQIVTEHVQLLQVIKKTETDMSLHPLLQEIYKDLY
PPARg SRC-2 ag = agonists of PPARg-SRC-2 recruitment, primary screen, biochemical, HTS; Peroxisome proliferator-activated receptor gamma (Homo sapiens), P37231; activation, % at 8 µM; PPARgamma LBD-SRC-2 recruitment; 0.34% of 200,000 active; in the data active = activation above about 22%
TR-FRET SRC-2 ct = TR-FRET signal artefacts, primary screen, artefact control for PPARgamma SRC-2 agonist project, biochemical. 0.4% of 200,000 active. AID 1049, 2008. TR-FRET artefact counter-screen; active compounds read high. TR-FRET ratio at 8 µM
SRC1 TRFRET art = TR-FRET detection interference compounds, primary screen, artefact control for PPARgamma SRC-1 recruitment agonists, biochemical, TR-FRET emission ratio | TR-FRET detection artefact counter-screen; active compounds read high | TR-FRET ratio at 8 µM | 0.34% of 99,000 active | AID 1051, 2008; in the data active = TR-FRET ratio above about 2300
PPARg SRC3 recr = PPARgamma agonists recruiting SRC-3 coactivator, primary screen, biochemical; biochemical PPARgamma/SRC-3 coactivator recruitment assay; AID 731, 2007; activation, % at 8 µM; Peroxisome proliferator-activated receptor gamma (Homo sapiens), P37231; 0.26% of 200,000 active; in the data active = activation above about 23%
Numbers stand for hits. In the library only some 0.9% were active in any assay of this set; here they are far more common. Rule as the data show it, unless noted: active = TR-FRET ratio above about 2000; inactive = the rest.

O=[N+]([O-])c1ccccc1-c1ccc(C(=S)N2CCCC2)o1 was read as SRC3 TRFRET art inactive, PPARg SRC-1 ag inactive, PPARg SRC-2 ag inactive, TR-FRET SRC-2 ct 1992, SRC1 TRFRET art inactive and PPARg SRC3 recr inactive.
Screening O=C(CSc1nnc(-c2ccc(F)cc2)c2ccccc12)Nc1c(F)cccc1F returned SRC3 TRFRET art inactive, PPARg SRC-1 ag inactive, PPARg SRC-2 ag inactive, TR-FRET SRC-2 ct inactive, SRC1 TRFRET art inactive and PPARg SRC3 recr inactive.
Cc1cc(C)c(S(=O)(=O)NCCn2c(C)cc3ccccc32)c(C)c1 was read as PPARg SRC-1 ag inactive, PPARg SRC-2 ag inactive, TR-FRET SRC-2 ct 2078 and PPARg SRC3 recr inactive.
`CN1CCN(C(=O)C23CC4CC(C2)CC(c2ccccc2)(C4)C3)CC1` gave SRC3 TRFRET art inactive, PPARg SRC-1 ag inactive, PPARg SRC-2 ag inactive, TR-FRET SRC-2 ct inactive, SRC1 TRFRET art inactive and PPARg SRC3 recr inactive.
`O=c1cnnc(SCc2ccc([N+](=O)[O-])cc2)[nH]1` gave SRC3 TRFRET art inactive, PPARg SRC-1 ag 78.6, PPARg SRC-2 ag 45.4, TR-FRET SRC-2 ct inactive, SRC1 TRFRET art inactive and PPARg SRC3 recr 73.1.
For O=C(Nc1nccc(-c2cccs2)n1)c1cccs1 the results were PPARg SRC-1 ag inactive, PPARg SRC-2 ag inactive, TR-FRET SRC-2 ct inactive and PPARg SRC3 recr inactive.
Cc1ccc(NS(=O)(=O)c2ccc(OCC(=O)NCc3cccnc3)cc2)cc1 was read as SRC3 TRFRET art inactive, PPARg SRC-1 ag inactive, PPARg SRC-2 ag 26.9, TR-FRET SRC-2 ct inactive, SRC1 TRFRET art inactive and PPARg SRC3 recr inactive.
`CC1(C)OC1COc1c2ccoc2cc2oc(=O)ccc12` (stereo unspecified) gave SRC3 TRFRET art inactive, PPARg SRC-1 ag inactive, PPARg SRC-2 ag inactive, TR-FRET SRC-2 ct inactive, SRC1 TRFRET art inactive and PPARg SRC3 recr inactive.
CCOC(=O)c1sc2nc(CC(=O)OC)nc(NCc3ccc(F)cc3)c2c1C was read as PPARg SRC-1 ag inactive, PPARg SRC-2 ag 57, TR-FRET SRC-2 ct 3064 and PPARg SRC3 recr inactive.
`O=C(CSc1nnc(-c2ccc(F)cc2)c2ccccc12)Nc1ccccc1Cl` gave SRC3 TRFRET art 2763, PPARg SRC-1 ag inactive, PPARg SRC-2 ag inactive, TR-FRET SRC-2 ct inactive, SRC1 TRFRET art inactive and PPARg SRC3 recr inactive.
For CCOC(=O)C1CCN(C(=O)CSc2ccccc2Cl)CC1 the results were SRC3 TRFRET art inactive, PPARg SRC-1 ag 21, PPARg SRC-2 ag inactive, TR-FRET SRC-2 ct inactive, SRC1 TRFRET art inactive and PPARg SRC3 recr inactive.
COc1ccc([N+](=O)[O-])cc1NS(=O)(=O)c1ccc(Cl)c(C(=O)Nc2sc3c(c2C#N)CCCCC3)c1 was read as SRC3 TRFRET art inactive, PPARg SRC-1 ag inactive, PPARg SRC-2 ag inactive, TR-FRET SRC-2 ct inactive, SRC1 TRFRET art inactive and PPARg SRC3 recr inactive.
For COc1ccc(NC(=O)COC(=O)c2ccc(F)cc2F)cc1 the results were SRC3 TRFRET art inactive, PPARg SRC-1 ag inactive, PPARg SRC-2 ag inactive, TR-FRET SRC-2 ct 1971, SRC1 TRFRET art inactive and PPARg SRC3 recr inactive.
CCN(CC)S(=O)(=O)c1ccc(N2CCOCC2)c(NC(=O)c2cc(-c3ccccn3)nc3ccccc23)c1 was read as SRC3 TRFRET art 2191, PPARg SRC-1 ag inactive, PPARg SRC-2 ag inactive, TR-FRET SRC-2 ct inactive, SRC1 TRFRET art 2421 and PPARg SRC3 recr inactive.
Screening Cc1cc2ccccc2n1CCNC(=O)Cc1ccccc1 returned PPARg SRC-1 ag inactive, PPARg SRC-2 ag inactive, TR-FRET SRC-2 ct inactive and PPARg SRC3 recr inactive.
Cc1ccc(OC/C(O)=C(\C#N)c2nc3ccccc3s2)cc1 was read as SRC3 TRFRET art inactive, PPARg SRC-1 ag inactive, PPARg SRC-2 ag inactive, TR-FRET SRC-2 ct inactive, SRC1 TRFRET art inactive and PPARg SRC3 recr inactive.
`Cc1cccc(N2CCN(C(=S)c3ccc(-c4ccccc4[N+](=O)[O-])o3)CC2)c1` gave SRC3 TRFRET art inactive, PPARg SRC-1 ag inactive, PPARg SRC-2 ag inactive, TR-FRET SRC-2 ct inactive, SRC1 TRFRET art inactive and PPARg SRC3 recr inactive.
For COc1ccc(NS(=O)(=O)c2ccc(N3CCCC3)c(NC(=S)Nc3cccc(S(=O)(=O)N(C)C)c3)c2)cc1 the results were SRC3 TRFRET art inactive, PPARg SRC-1 ag inactive, PPARg SRC-2 ag inactive, TR-FRET SRC-2 ct inactive, SRC1 TRFRET art 2504 and PPARg SRC3 recr inactive.
